# Measurements: PubChem BioAssay AID602270 (The Scripps Research Institute Molecular Screening Center, 2012)
# The other results are listed elsewhere or left out. Values without a mark were called inactive. Active and inactive are the calls of the source. No stated cut-off is given here; in the data, active means activation above about 4%; inactive means the rest.
# Test system: Methionine sulfoxide reductase A (Bos taurus)
# Assay: bovine MsrA activators, retest, confirmation, biochemical, absorbance, HTS (AID 602270);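 further: enzyme coupled to thioredoxin and thioredoxin reductase with NADPH; 0% = vehicle wells and 100% = reference activator wells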
# Settings: purified bovine MsrA, absorbance read-out; at 10.6 µM; hits give high values
row,Compound,activation
1,CCOc1cccc(-n2nnnc2-c2ccc(OC)cc2)c1,-1.06%
2,O=C(O)c1ccccc1NC(=O)c1ccccc1-c1ccccc1C(=O)O,-3.02%
3,NC1=CC(=O)C(=O)c2cccnc21,5.78% (active)
4,CCOc1ccc2[nH]c(=S)sc2c1,1.68%
5,CCCCNC(=O)OC(C)CNC(=O)OC (centres undefined),-2.15%
6,CCc1ccc(NC(=O)CSc2nnc(-c3cnccn3)n2Cc2ccco2)cc1,-1.98%
7,CSCCC1NC(=O)N(CC(=O)Nc2cccc(S(=O)(=O)N3CCCCCC3)c2)C1=O (centres undefined),-0.9%
8,Cn1nnnc1SCC(=O)N1CCN(Cc2ccccc2)CC1,-1.94%
9,S=c1[nH]nc(NCCc2ccccc2)s1,7.45% (active)
10,O=C1C(Sc2cccc(F)c2)=C[C@@]2(O)CC[C@@H](O)[C@]1(Sc1cccc(F)c1)[C@H]2O,-4.14%
11,Cc1ccc(C)c(NC(=O)CSc2nnc(Cc3cccn3C)n2-c2ccc(F)cc2)c1,2.75%
12,O=C(NC1=CC(=O)c2ccccc2C1=O)c1ccccc1,14.4% (active)
13,CCCN(CC(=O)Nc1ccccc1C)C(=O)c1ccc2[nH]c3c(c2c1)CC(C)CC3 (centres undefined),2.07%
14,O=C(CSc1n[nH]c(-c2cccs2)n1)N1CCCCC1,-1.33%
15,O=C(NCc1ccccc1)C1c2ccccc2OCC(=O)N1C1CC1 (centres undefined),1.81%
16,O=C(CCN1CCN(c2ccccc2)CC1)NNC(=S)Nc1ccccc1,-0.61%
17,CCN(CC(=O)Nc1ccccc1OC)C(=O)CC1CC2CCC1C2 (centres undefined),0.76%
18,CC1(C)S[C@@H]2[C@H](NC(=O)COc3ccccc3)C(=O)N2C1C(=O)OCc1ccccc1 (some centres undefined),0.74%
19,COc1ccc([C@H]2CC(=O)C=C(/C=C/c3ccccc3)C2)cc1,-2.68%
20,COc1cc(NC(=O)COC(=O)c2ccc([N+](=O)[O-])s2)cc(OC)c1OC,4.75% (active)
21,COc1ccccc1-n1cn[nH]c1=S,-0.06%
22,O=C(O)c1ccccc1-c1ccccc1C(=O)Nc1cccc2ccccc12,-1.68%
23,COc1ccc(C(CNC(=O)c2cc3c(s2)CCCC3)N2CCOCC2)cc1 (centres undefined),0.61%
24,O=C(O)C1CCCCC1C(=O)Nc1ccc(Cl)cc1 (centres undefined),-0.71%
